Results: the supplement of paper PMC4466140

Key:
Test in all cases: SPOT peptide array binding signal intensity (averaged, normalized) (arbitrary units (background-subtracted, floor 0; scale differs between SH3 domains)); higher = stronger binding of the SH3 domain to the peptide
AgAbp1 = molecular target: AgAbp1
Summary of the method: (§1)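 GST-SH3 fusions from four yeast species, purified on glutathione Sepharose, were incubated at 10 μg/ml overnight at 4°C on membranes of synthetic 15-mer peptides in which cysteines were replaced with serines. Binding signal is the normalized, background-subtracted spot intensity averaged over replicates, in domain-specific arbitrary units.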

AgBbc1 = molecular target: AgBbc1
Summary of the method: as §1

AgBem1-D1 = molecular target: AgBem1-D1
Summary of the method: as §1

AgBzz1-D1 = molecular target: AgBzz1-D1
Summary of the method: as §1

AgBzz1-D2 = molecular target: AgBzz1-D2
Summary of the method: as §1

AgCyk3 = molecular target: AgCyk3
Summary of the method: as §1

AgFus1 = molecular target: AgFus1
Summary of the method: as §1

AgHof1 = molecular target: AgHof1
Summary of the method: as §1

AgHse1 = molecular target: AgHse1
Summary of the method: as §1

AgLsb1 = molecular target: AgLsb1
Summary of the method: as §1

AgLsb4 = molecular target: AgLsb4
Summary of the method: as §1

AgMyo5 = molecular target: AgMyo5
Summary of the method: as §1

AgNbp2 = molecular target: AgNbp2
Summary of the method: as §1

AgRvs167 = molecular target: AgRvs167
Summary of the method: as §1

AgSho1 = molecular target: AgSho1
Summary of the method: as §1

AgSla1-D1-D2 = molecular target: AgSla1-D1-D2
Summary of the method: as §1

AgSla1-D3 = molecular target: AgSla1-D3
Summary of the method: as §1

CaAbp1-D1 = molecular target: CaAbp1-D1
Summary of the method: as §1

CaAbp1-D2 = molecular target: CaAbp1-D2
Summary of the method: as §1

CaBbc1 = molecular target: CaBbc1
Summary of the method: as §1

CaBem1-D1 = molecular target: CaBem1-D1
Summary of the method: as §1

CaBzz1-D1 = molecular target: CaBzz1-D1
Summary of the method: as §1

CaBzz1-D2 = molecular target: CaBzz1-D2
Summary of the method: as §1

CaCyk3 = molecular target: CaCyk3
Summary of the method: as §1

CaFus1 = molecular target: CaFus1
Summary of the method: as §1

CaHof1 = molecular target: CaHof1
Summary of the method: as §1

CaHse1 = molecular target: CaHse1
Summary of the method: as §1

CaLsb1 = molecular target: CaLsb1
Summary of the method: as §1

CaLsb4 = molecular target: CaLsb4
Summary of the method: as §1

CaMyo5 = molecular target: CaMyo5
Summary of the method: as §1

CaNbp2 = molecular target: CaNbp2
Summary of the method: as §1

CaRvs167 = molecular target: CaRvs167
Summary of the method: as §1

CaRvs167-3 = molecular target: CaRvs167-3
Summary of the method: as §1

CaSho1 = molecular target: CaSho1
Summary of the method: as §1

CaSla1-D1-D2 = molecular target: CaSla1-D1-D2
Summary of the method: as §1

CaSla1-D3 = molecular target: CaSla1-D3
Summary of the method: as §1

ScAbp1 = molecular target: ScAbp1
Summary of the method: as §1

ScBbc1 = molecular target: ScBbc1
Summary of the method: as §1

ScBem1-D1 = molecular target: ScBem1-D1
Summary of the method: as §1

ScBzz1-D1 = molecular target: ScBzz1-D1
Summary of the method: as §1

ScBzz1-D2 = molecular target: ScBzz1-D2
Summary of the method: as §1

ScCyk3 = molecular target: ScCyk3
Summary of the method: as §1

ScFus1 = molecular target: ScFus1
Summary of the method: as §1

ScHof1 = molecular target: ScHof1
Summary of the method: as §1

ScHse1 = molecular target: ScHse1
Summary of the method: as §1

ScLsb1 = molecular target: ScLsb1
Summary of the method: as §1

ScLsb2 = molecular target: ScLsb2
Summary of the method: as §1

ScLsb3 = molecular target: ScLsb3
Summary of the method: as §1

ScLsb4 = molecular target: ScLsb4
Summary of the method: as §1

ScMyo3 = molecular target: ScMyo3
Summary of the method: as §1

ScMyo5 = molecular target: ScMyo5
Summary of the method: as §1

ScNbp2 = molecular target: ScNbp2
Summary of the method: as §1

ScPex13 = molecular target: ScPex13
Summary of the method: as §1

ScRvs167 = molecular target: ScRvs167
Summary of the method: as §1

ScSho1 = molecular target: ScSho1
Summary of the method: as §1

ScSla1-D1-D2 = molecular target: ScSla1-D1-D2
Summary of the method: as §1

ScSla1-D3 = molecular target: ScSla1-D3
Summary of the method: as §1

SpAbp1-D1 = molecular target: SpAbp1-D1
Summary of the method: as §1

SpBbc1 = molecular target: SpBbc1
Summary of the method: as §1

SpBzz1-D1 = molecular target: SpBzz1-D1
Summary of the method: as §1

SpBzz1-D2 = molecular target: SpBzz1-D2
Summary of the method: as §1

SpCyk3 = molecular target: SpCyk3
Summary of the method: as §1

SpHof1 = molecular target: SpHof1
Summary of the method: as §1

SpHof1-2 = molecular target: SpHof1-2
Summary of the method: as §1

SpHof1-3 = molecular target: SpHof1-3
Summary of the method: as §1

SpHse1 = molecular target: SpHse1
Summary of the method: as §1

SpLsb1 = molecular target: SpLsb1
Summary of the method: as §1

SpLsb4 = molecular target: SpLsb4
Summary of the method: as §1

SpMyo1 = molecular target: SpMyo1
Summary of the method: as §1

SpNbp2 = molecular target: SpNbp2
Summary of the method: as §1

SpPex13 = molecular target: SpPex13
Summary of the method: as §1

SpRvs167 = molecular target: SpRvs167
Summary of the method: as §1

SpSla1-D1-D2 = molecular target: SpSla1-D1-D2
Summary of the method: as §1

SpSla1-D3 = molecular target: SpSla1-D3
Summary of the method: as §1

Binder: KRRAPPPVPKKPSSR
- SPOT peptide array binding signal intensity (AgAbp1): 5310
- SPOT peptide array binding signal intensity (AgBbc1): 1320
- SPOT peptide array binding signal intensity (AgBem1-D1): 274
- SPOT peptide array binding signal intensity (AgBzz1-D1): 2790
- SPOT peptide array binding signal intensity (AgBzz1-D2): 1090
- SPOT peptide array binding signal intensity (AgCyk3): 4
- SPOT peptide array binding signal intensity (AgFus1): 42.5
- SPOT peptide array binding signal intensity (AgHof1): 358
- SPOT peptide array binding signal intensity (AgHse1): 332
- SPOT peptide array binding signal intensity (AgLsb1): 650
- SPOT peptide array binding signal intensity (AgLsb4): 374
- SPOT peptide array binding signal intensity (AgMyo5): 37
- SPOT peptide array binding signal intensity (AgNbp2): 6190
- SPOT peptide array binding signal intensity (AgRvs167): 106
- SPOT peptide array binding signal intensity (AgSho1): 886
- SPOT peptide array binding signal intensity (AgSla1-D1-D2): 107
- SPOT peptide array binding signal intensity (AgSla1-D3): 1230
- SPOT peptide array binding signal intensity (CaAbp1-D1): 5770
- SPOT peptide array binding signal intensity (CaAbp1-D2): 7000
- SPOT peptide array binding signal intensity (CaBbc1): 2030
- SPOT peptide array binding signal intensity (CaBem1-D1): 95
- SPOT peptide array binding signal intensity (CaBzz1-D1): 7240
- SPOT peptide array binding signal intensity (CaBzz1-D2): 4490
- SPOT peptide array binding signal intensity (CaCyk3): 458
- SPOT peptide array binding signal intensity (CaFus1): 308
- SPOT peptide array binding signal intensity (CaHof1): 0.75
- SPOT peptide array binding signal intensity (CaHse1): 1600
- SPOT peptide array binding signal intensity (CaLsb1): ≤ 0
- SPOT peptide array binding signal intensity (CaLsb4): 2400
- SPOT peptide array binding signal intensity (CaMyo5): 4.75
- SPOT peptide array binding signal intensity (CaNbp2): 2600
- SPOT peptide array binding signal intensity (CaRvs167): 130
- SPOT peptide array binding signal intensity (CaRvs167-3): 21.8
- SPOT peptide array binding signal intensity (CaSho1): 269
- SPOT peptide array binding signal intensity (CaSla1-D1-D2): 3450
- SPOT peptide array binding signal intensity (CaSla1-D3): 1040
- SPOT peptide array binding signal intensity (ScAbp1): 3030
- SPOT peptide array binding signal intensity (ScBbc1): 669
- SPOT peptide array binding signal intensity (ScBem1-D1): 29
- SPOT peptide array binding signal intensity (ScBzz1-D1): 2330
- SPOT peptide array binding signal intensity (ScBzz1-D2): 82.5
- SPOT peptide array binding signal intensity (ScCyk3): 13
- SPOT peptide array binding signal intensity (ScFus1): 45.5
- SPOT peptide array binding signal intensity (ScHof1): 0.5
- SPOT peptide array binding signal intensity (ScHse1): 448
- SPOT peptide array binding signal intensity (ScLsb1): 517
- SPOT peptide array binding signal intensity (ScLsb2): 684
- SPOT peptide array binding signal intensity (ScLsb3): 4730
- SPOT peptide array binding signal intensity (ScLsb4): 105
- SPOT peptide array binding signal intensity (ScMyo3): 439
- SPOT peptide array binding signal intensity (ScMyo5): 380
- SPOT peptide array binding signal intensity (ScNbp2): 6200
- SPOT peptide array binding signal intensity (ScPex13): 512
- SPOT peptide array binding signal intensity (ScRvs167): 1260
- SPOT peptide array binding signal intensity (ScSho1): 3480
- SPOT peptide array binding signal intensity (ScSla1-D1-D2): 4950
- SPOT peptide array binding signal intensity (ScSla1-D3): 1400
- SPOT peptide array binding signal intensity (SpAbp1-D1): 6350
- SPOT peptide array binding signal intensity (SpBbc1): 192
- SPOT peptide array binding signal intensity (SpBzz1-D1): 1370
- SPOT peptide array binding signal intensity (SpBzz1-D2): 1470
- SPOT peptide array binding signal intensity (SpCyk3): 2.5
- SPOT peptide array binding signal intensity (SpHof1): 218
- SPOT peptide array binding signal intensity (SpHof1-2): 37.8
- SPOT peptide array binding signal intensity (SpHof1-3): 591
- SPOT peptide array binding signal intensity (SpHse1): 179
- SPOT peptide array binding signal intensity (SpLsb1): 1780
- SPOT peptide array binding signal intensity (SpLsb4): 2060
- SPOT peptide array binding signal intensity (SpMyo1): 416
- SPOT peptide array binding signal intensity (SpNbp2): 188
- SPOT peptide array binding signal intensity (SpPex13): 22
- SPOT peptide array binding signal intensity (SpRvs167): 1820
- SPOT peptide array binding signal intensity (SpSla1-D1-D2): 1660
- SPOT peptide array binding signal intensity (SpSla1-D3): 1.5
